# Source: PubChem BioAssay (The Scripps Research Institute Molecular Screening Center)
# Shown are actives, neighbours in structure and some others; about 3.4% of the full set was active somewhere.
# MITF primary = MITF inhibitors, primary screen, biochemical, AlphaScreen, human; Microphthalmia-associated transcription factor (Homo sapiens), O75030; AlphaScreen MITF homodimerization, bead proximity signal; inhibition, % at 2.6 µM; 650,000 compounds, 0.91% hits; AID 1259374, 2018; in the data active = inhibition above about 50%;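 note: 0% = vehicle wells with protein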
# GPR151 activ = activators of human GPR151, primary screen, cell-based, PathHunter beta-arrestin, luminescence; activation, % at 11.2 µM; AID 1508602, 2020; PathHunter beta-arrestin GPR151 cells; 650,000 compounds, 1% hits; G-protein coupled receptor 151 (Homo sapiens), Q8TDV0; in the data active = activation above about 4.9%;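 note: 0% = median of compound wells and 100% = cells with positive control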
# TEAD-YAP block = TEAD-YAP interaction inhibition, primary screen, TEAD-YAP interaction inhibitor project, luminescence, HEK-TIYL cells. inhibition, % at 9.12 µM. TEAD-Gal4/YAP UAS-luciferase luminescence. AID 1259422, 2018. 640,000 compounds, 1.4% hits; in the data active = inhibition above about 32%;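 note: 0% = median of test compound wells and 100% = reference inhibitor wells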
# FBW7 activator = FBW7 E3 ligase activators, primary screen, biochemical, AlphaScreen, human. F-box/WD repeat-containing protein 7 (Homo sapiens), Q969H0. AlphaScreen FBW7–phospho-cyclin E peptide binding, activator screen. normalized activity (activation), % at 26.1 µM. 650,000 compounds, 0.13% hits; in the data active = normalized activity above about 1.9%;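 note: purified mutant Fbw7 with reduced substrate affinity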
# Target sequence (Q969H0 whole entry, looked up): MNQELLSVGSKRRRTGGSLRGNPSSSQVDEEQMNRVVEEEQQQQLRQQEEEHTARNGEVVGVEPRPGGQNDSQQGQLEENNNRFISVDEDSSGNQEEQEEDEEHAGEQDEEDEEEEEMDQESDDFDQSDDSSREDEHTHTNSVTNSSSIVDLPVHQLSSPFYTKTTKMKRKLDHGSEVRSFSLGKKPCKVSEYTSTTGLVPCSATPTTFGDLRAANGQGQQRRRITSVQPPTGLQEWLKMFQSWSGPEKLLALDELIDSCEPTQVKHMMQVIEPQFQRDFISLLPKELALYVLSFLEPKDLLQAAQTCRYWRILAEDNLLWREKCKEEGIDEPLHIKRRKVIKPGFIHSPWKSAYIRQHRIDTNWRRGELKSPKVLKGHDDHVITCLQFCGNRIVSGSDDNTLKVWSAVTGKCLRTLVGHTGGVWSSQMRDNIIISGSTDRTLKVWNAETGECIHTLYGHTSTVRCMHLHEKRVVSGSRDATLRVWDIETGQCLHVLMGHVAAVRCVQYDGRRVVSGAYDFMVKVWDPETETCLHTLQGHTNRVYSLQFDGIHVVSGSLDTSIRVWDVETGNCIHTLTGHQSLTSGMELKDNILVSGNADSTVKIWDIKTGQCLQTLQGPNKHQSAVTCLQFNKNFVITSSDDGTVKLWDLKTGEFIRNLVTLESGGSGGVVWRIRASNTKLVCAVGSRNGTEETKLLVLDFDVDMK
# MITF confirm = MITF inhibitors, retest of hits, confirmation, biochemical, AlphaScreen, triplicate; inhibition, % at 2.6 µM; shares compounds with MITF primary; 4,700 compounds, 16% hits; AlphaScreen MITF homodimerization, biotin/His-MITF beads;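 active = inhibition above a cutoff derived from the DMSO control wells, cut at about 28% in these data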;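 note: 0% = MITF dimer wells with DMSO only; inhibitors lower the bead chemiluminescence by keeping MITF from dimerizing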
# AS interf DR = AlphaScreen optical interference compounds, dose response, counter-screen, biochemical, HTS | 480 compounds, 6% hits | shares compounds with MITF primary | AlphaScreen optical interference counterscreen, cell-free | IC50, µM; call rule not given here
# AlphaScreen intf2 = AlphaScreen optical interference compounds, counter-screen for MITF inhibitor project, biochemical, triplicate; shares compounds with MITF primary; LysRS AlphaScreen counterscreen, signal interference; inhibition, % at 2.6 µM; 4,700 compounds, 7.6% hits;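 active = inhibition above a cutoff derived from the DMSO control wells, cut at about 30% in these data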
# The depositor's hits bear a star; nt = no result given; ! = not active in a repeat.
SMILES,MITF primary,GPR151 activ,TEAD-YAP block,FBW7 activator,MITF confirm,AlphaScreen intf2,others
O=C1NC(=O)N(Cc2ccco2)C(=O)/C1=C\c1ccc(-c2ccc(Cl)c(C(=O)O)c2)o1,20.9,0.0,1.3,-0.6,nt,nt,
O=[N+]([O-])c1ccc(Br)c2c1no[n+]2[O-],73.5*,-1.4,-4.4,-1.0,73.3*,6.8,AS interf DR=>7.51
C1COCCOCCOCCOCCO1.C1COCCOCCOCCOCCO1.[Cl-].[Cs+].[O]=[Cr](=[O])=[O],57.3*,2.0,-3.1,0.1,19.4,7.3,
COc1ccccc1CN1CCN(C(=O)COc2cccc(C)c2)CC1,80.4*,-0.5,3.8,0.1,-6.5,-4.0,
Cc1ccc(CN2CCN(Cc3ccc(Cl)cc3)CC2)cc1,83.5*,-0.7,-7.4,-0.1,-5.8,-4.6,
COc1cc(OC)c(OC)cc1CN1CCN(C(=O)COc2ccccc2)CC1,53.9*,-1.8,13.2,0.6,7.3,20.2,
CCC(C)N1CCN(Cc2ccccc2Br)CC1 (stereo unspecified),82.8*,-1.1,9.5,0.4,10.3,8.7,
CCn1c2ccccc2c2cc(CN3CCN(C)CC3)ccc21,63.3*,0.3,4.0,0.2,13.5,13.1,
O=C(COc1ccc(Cl)cc1)N1CCN(Cc2cccc(F)c2)CC1,68.3*,-0.3,-0.7,0.1,-1.9,2.3,
COc1ccc(OCC(=O)N2CCN(Cc3ccccc3C)CC2)cc1,53.9*,0.1,-6.0,0.1,6.4,0.5,
CCN(CC)C(=O)c1ccc(NC(=O)CN2CCCCC2)cc1,12.2,-1.4,-3.0,0.1,nt,nt,
CCC(C)N1CCN(Cc2ccccc2C)CC1 (stereo unspecified),83.2*,-0.1,2.8,-0.1,15.0,20.6,
Clc1ccc(CN2CCNCC2)cc1,14.9,0.0,-10.9,0.1,nt,nt,
c1cc2c(cc1-c1ccc3c(c1)OCO3)COC1(CCNCC1)O2,-9.5,-0.7,9.0,0.6,nt,nt,
CC(C)N1CCN(Cc2ccccc2C(F)(F)F)CC1,60.9*,0.2,5.7,-0.1,-6.7,-5.8,
CCC(C)N1CCN(Cc2ccc3c(c2)OCO3)CC1 (stereo unspecified),71.3*,-1.2,-1.4,0.9,0.3,0.2,
CC(NCc1ccc(F)cc1)C(O)c1ccccc1 (stereo unspecified),0.8,-0.4,20.1,-0.2,nt,nt,
CN1C(=O)C(C(=O)c2ccccc2)C(=O)N(C)C1=O,12.1,-0.6,-1.1,0.0,nt,nt,
Cc1ccc(S(=O)(=O)NCC(=O)Nc2ccc(Cl)cc2C(=O)c2ccccc2)cc1,-0.9,1.0,7.5,-0.1,nt,nt,
O=C(c1cc(-c2ccccc2)on1)N1CCC2(CC1)OCCO2,4.2,-5.1,-52.1,0.1,nt,nt,
COc1ccccc1CN1CCN(C(C)C)CC1,66.9*,0.9,-10.5,0.0,9.1,8.9,
Cc1ccc(CN2CCN(Cc3ccccc3C)CC2)cc1,55.8*,0.0,13.8,0.1,-11.7,-4.8,
CCN(CC)C(=O)C1c2cccn2-c2ccccc2CN1C1CCN(C(C)=O)CC1 (stereo unspecified),11.7,-2.9,8.4,0.0,nt,nt,
Cc1ccc(CN2CCN(Cc3ccc4c(c3)OCO4)CC2)cc1,45.9,-1.1,0.9,0.1,nt,nt,
CCn1c(O)c(C(C)=O)c(=O)n(CC)c1=S,8.7,-0.9,-4.8,0.1,nt,nt,
SMILES,MITF primary,GPR151 activ,TEAD-YAP block,FBW7 activator,MITF confirm,AlphaScreen intf2,others
COc1ccc(O)c(CN2CCN(Cc3cccc(Cl)c3)CC2)c1,5.4,0.5,-5.2,-0.2,nt,nt,
CCC(C)N1CCN(Cc2ccc([N+](=O)[O-])cc2)CC1 (stereo unspecified),40.9,-1.5,-7.8,0.3,nt,nt,
CCC(C)N1CCN(Cc2ccc(OC)cc2)CC1 (stereo unspecified),69.1*,-1.3,-0.9,0.3,1.4,11.5,
Cc1cc([N+](=O)[O-])c2ccccc2[n+]1[O-],-6.7,-1.8,91.7*,-0.3,nt,nt,
COc1cc2c(cc1O)CC1c3c(cc(O)c(OC)c3-2)CCN1C (stereo unspecified),18.8,2.2,33.5*!,0.5,nt,nt,
CCOc1ccc(CN2CCN(Cc3cccc(Cl)c3)CC2)cc1,66.8*,-0.6,6.1,-0.1,-0.8,-2.1,
CC1CSC(Nc2ccccc2C(C)C)=N1 (stereo unspecified),21.8,1.6,-4.4,0.1,nt,nt,
CCOC(=O)C1C2NC(=S)N(c3ccc(Br)cc3)C1(C)Oc1c(OCC)cccc12 (stereo unspecified),22.9,0.4,3.7,-0.9,nt,nt,
CC(=O)c1ccc(N2CCN(Cc3cccc(Cl)c3)CC2)cc1,32.5,1.4,-2.4,-0.2,nt,nt,
CCOc1ccc(CN2CCN(Cc3cccc(C)c3)CC2)cc1,54.5*,1.4,14.2,-0.1,1.4,3.5,
C[C@H]1C(=O)O[C@@H]2CCN3CC=C(COC(=O)[C@](C)(O)[C@]1(C)O)[C@H]23,12.2,-3.5,73.6*!,0.2,nt,nt,
Cc1cc(C)[n+](-c2ccccc2)c2[nH]c(=O)[nH]c(=O)c12,8.1,1.8,-5.1,0.9,nt,nt,
S=P(Nc1ccccc1)(Nc1ccccc1)Nc1ccccc1,-21.6,0.3,4.4,0.0,nt,nt,
O=C1NC(=O)C(=Cc2cc(Cl)ccc2OCc2ccc(C(=O)O)cc2)C(=O)N1,5.3,1.2,0.0,-0.8,nt,nt,
COc1ccc(CN2CCN(Cc3ccccc3Cl)CC2)cc1Br,78.0*,-0.1,-10.2,-0.2,-4.0,4.1,
CCC(=O)Nc1ccc(N2CCN(C)CC2)c(Cl)c1,-13.6,1.7,-21.4,0.0,nt,nt,
C[C@@]12CCC3C(CC[C@H]4CCCC[C@]34C)C1CCC2=O (stereo partly specified),-4.3,-0.2,-7.0,0.1,nt,nt,
CC(C)N1CCN(C2CC3CCC2C3)CC1 (stereo unspecified),60.5*,-0.6,3.7,-0.1,-11.9,2.3,
COc1ccc(CN2CCN(C(=O)COc3ccc(Cl)cc3)CC2)cc1OCc1ccccc1,58.7*,0.5,9.0,-0.2,2.8,10.9,
Cc1cccc(CN2CCN(C(=O)COc3ccc(Br)cc3)CC2)c1,39.7,1.2,13.9,0.1,nt,nt,
COc1cc(N2CCOCC2)ccc1/C=C1\C(=O)NC(=O)N(Cc2cccs2)C1=O,1.8,-0.7,9.2,-0.4,nt,nt,
Cc1c(Cl)cccc1-n1c(/C=C\c2ccc(F)cc2)nc2ccccc2c1=O,-7.2,-1.1,8.2,0.2,nt,nt,
COc1ccc(OCC(=O)N2CCN(Cc3cccc(Br)c3)CC2)cc1,63.8*,0.4,-10.0,-0.1,13.2,-3.7,
COc1ccc(OC)c(CN2CCN(C(=O)COc3ccc(Br)cc3)CC2)c1,79.9*,2.5,-0.7,0.0,-13.1,-1.6,
Cc1ccccc1CN1CCN(C)CC1,-6.8,0.6,0.9,0.0,nt,nt,
COc1ccc(CN2CCN(Cc3ccccc3C)CC2)cc1,74.9*,0.8,-6.6,-0.1,-2.6,10.1,
